39 molecules from PubChem BioAssay (EPA / NIEHS) can be followed below.

Several values for one entry are separate records, joined by “and”; a condition that tells them apart may be missing. Identical values can stand only once. The source holds several records for some structures; these can differ, active in one and inactive in another. Activity calls are given as the source filed them. How the source made its calls: active means hit-call score of the fitted dose curve at least 0.9, where 1 is the maximum; inactive means score below 0.9.

What is called AC50 is the concentration giving half of the maximal activity seen.

Read-out in the test: Monocyte Chemoattractant Protein-1 (MCP1), CCL2 (gene 6347)
Description: BSK_4H_MCP1: BioMAP Diversity Plus: 4H Assay for Monocyte Chemoattractant Protein-1 (MCP1) Biomarker Activity (AID 2283018). Conditions: primary human endothelial cells (HUVEC); actives raise or lower the signal. The method, then: BSK_4H is a cell-based, multiplexed-readout assay that uses umbilical vein endothelium, a human vascular primary cell, with measurements taken at 24 hours after chemical dosing in a 96-well plate.BSK_4H_MCP1 is an assay component measured in the BSK_4H assay. It measures MCP-1 antibody related to regulation of gene expression using ELISA technology.Data from the assay component BSK_4H_MCP1 was analyzed into 1 assay endpoint. This assay endpoint, BSK_4H_MCP1, was analyzed with bidirectional fitting relative to DMSO as the negative control and baseline of activity. Using a type of binding reporter, gain or loss-of-signal activity can be used to understand changes in the signaling as they relate to the gene CCL2. Furthermore, this assay endpoint can be referred to as a primary readout, because this assay has produced multiple assay endpoints where this one serves a signaling function. To generalize the intended target to other relatable targets, this assay endpoint is annotated to the cytokine intended target family, where the subfamily is chemotactic factor.
The levels of cell surface (or secreted, indicated by the prefix "s") biomarker endpoints were measured by ELISA. Overt cytotoxicity to cells in confluent adherent cultures (all systems other than the BT system) was assessed by measuring total protein levels using sulforhodamine B (SRB) staining in parallel cultures at the time of biomarker measurements, indicated as SRB endpoints. For proliferation assays for adherent cell types, individual cell types are cultured at sub-confluence and relative cell numbers quantified by SRB staining at time points optimized for each system (48 h: 3C and CASM3C systems; 72 h: BT and HDF3CGF systems; 96 h: SAg system). SRB was performed by staining cells with 0.1% SRB after fixation with 10% TCA and reading wells at 560 nm.Viability and proliferation of PBMC (T cells) was quantified by Alamar Blue reduction for the SAg and BT systems. For PBMC viability (referred to as PBMC Cytotoxicity within the assay endpoint names), cells were plated (75,000/well in a 96-well plate) and then chemical samples added for 1 h before addition of activators, SEB and TSST-1 (20 ng/mL final concentration each). Cells were incubated for 90 h. Then, Alamar Blue (20 uL/well) (Invitrogen, Cat DAL1100) was added for 6 h, and the plates were read with a fluorescence microplate reader at 546/580 nm (excitation/emission). For PBMC proliferation, cells were plated and activated as above but incubated for only 16 h prior to addition of Alamar Blue. Plates were read after 6 h.
As to `Cc1ccc(O)c(-n2nc3ccccc3n2)c1`, the result was inactive. Same read-out and setting: with `CCN(CC)c1ccc2c(c1)Oc1cc(N(CC)CC)ccc1C21OC(=O)c2ccccc21` the entry was “inactive”.

Turning to `C=CC(=O)OCC(F)(F)C(F)(F)C(F)(F)COC(=O)C=C`, the AC50 is 30 µM (active) and 8.24 µM (active). In the case of `O=S(=O)(O)CCC(F)(F)C(F)(F)C(F)(F)C(F)(F)F`, the outcome was inactive. For `NCC(F)(F)C(F)(F)C(F)(F)C(F)(F)C(F)(F)C(F)(F)C(F)(F)C(F)(F)F`, the result was inactive. As to `OCC(F)(F)C(F)(F)C(F)(F)C(F)(F)C(F)(F)C(F)(F)CO`, the outcome was inactive. On to `CCN(CC)c1ccc(N=Nc2ccccc2)cc1`, for which the AC50 was 13.2 µM (active). In the case of `CCN(CCO)S(=O)(=O)C(F)(F)C(F)(F)C(F)(F)C(F)(F)C(F)(F)C(F)(F)C(F)(F)C(F)(F)F`, the outcome was inactive. Take `O=S(=O)(OCC(F)(F)F)C(F)(F)C(F)(F)C(F)(F)C(F)(F)F`: the outcome was inactive. On to `O=S(=O)(O)CCC(F)(F)C(F)(F)C(F)(F)C(F)(F)C(F)(F)C(F)(F)C(F)(F)C(F)(F)F`, for which the result was inactive.

Take `OCCCC(F)(F)C(F)(F)C(F)(F)C(F)(F)C(F)(F)C(F)(F)C(F)(F)C(F)(F)F`: the concentration at half-maximal activity (AC50) is 45.5 µM (active) and 46.7 µM (active). As to `OCC(F)(F)C(F)(F)C(F)(F)C(F)(F)C(F)(F)C(F)(F)C(F)(F)C(F)(F)CO`, the outcome was inactive. Same read-out and setting: with `OCC(O)CC(F)(F)C(F)(F)C(F)(F)C(F)(F)F` (stereo not given) the entry was “inactive”; with `FC(F)(F)C(F)(F)C(F)(F)C(F)(F)C(F)(F)C(F)(F)CC[Si](Cl)(Cl)Cl`, “inactive”. On to `O=S(=O)(Cl)C(F)(F)C(F)(F)C(F)(F)C(F)(F)C(F)(F)C(F)(F)C(F)(F)C(F)(F)F`, for which the AC50 was 22.3 µM (active) and the result was inactive. As to `OCC(O)CC(F)(F)C(F)(F)C(F)(F)C(F)(F)C(F)(F)C(F)(F)C(F)(F)C(F)(F)F` (stereo not given), the outcome was inactive. Regarding `NS(=O)(=O)C(F)(F)C(F)(F)C(F)(F)C(F)(F)C(F)(F)C(F)(F)F`, the result was inactive. Take `FC(F)(F)C(F)(F)C(F)(F)CC1CO1` (stereo not given): the outcome was inactive. As for `NC(=O)C(F)(F)C(F)(F)C(F)(F)C(F)(F)C(F)(F)C(F)(F)C(F)(F)F`, the result was inactive.

In the case of `Cc1ccc(S(=O)(=O)C(I)I)cc1`, the AC50 was 1.43 µM (active). In the case of `Cc1cnccn1`, the outcome was inactive. With `O=C(O)CCC(F)(F)C(F)(F)C(F)(F)C(F)(F)C(F)(F)C(F)(F)C(F)(F)F`, the outcome was inactive. As to `C=CC(=O)OCC(F)(F)C(F)(F)C(F)(F)C(F)(F)C(F)(F)C(F)(F)C(F)(F)C(F)F`, the result was inactive. In the case of `CCN=C1C=CC(=C(c2ccc(N(CC)CC)cc2)c2ccc(N(CC)CC)cc2)c2ccccc21`, the AC50 was 1.03 µM (active) and 1.16 µM (active). On to `CNS(=O)(=O)C(F)(F)C(F)(F)C(F)(F)C(F)(F)C(F)(F)C(F)(F)C(F)(F)C(F)(F)F`, for which the result was inactive. `CN(C(=O)C(F)(F)C(F)(F)C(F)(F)F)[Si](C)(C)C`: the result was inactive.

Consider `CCN(CC)c1ccc(C=O)c(O)c1`, for which the outcome was inactive. For the molecule `CC1=CC2C3C=CC(C3)C2C1C` (stereo not given), the outcome was inactive.

Consider `NC(=O)C(F)(F)C(F)(F)C(F)(F)F`, for which the result was inactive. With `OC(O)C(F)(F)C(F)(F)F`, the result was inactive.

As to `O=C(O)C(F)(F)C(F)(F)C(F)(F)C(=O)O`, the outcome was inactive. On to `O=C(Cl)C(F)(F)C(F)(F)C(F)(F)C(F)(F)C(F)(F)C(F)(F)F`, for which the result was inactive. As to `O=C(O)C(F)(F)OC(F)(F)C(F)(F)OC(F)(F)C(F)(F)OC(F)(F)F`, the result was inactive.

In the case of `FC(F)(F)C(F)(F)C(F)(F)C(F)(F)C(F)(F)C(F)(F)C(F)(F)CCI`, the outcome was inactive.

Regarding `O=C=Nc1cccc2c(N=C=O)cccc12`, the AC50 was 0.502 µM (active). For `OCCCCC(F)(F)C(F)(F)C(F)(F)C(F)(F)F`, the result was inactive.

Turning to `OCC(F)(F)C(F)(F)C(F)(F)CO`, the result was inactive. As for `NC(=O)C(F)(F)C(F)(F)C(F)(F)C(F)F`, the result was inactive. The same measure, in the same setting: the result for `O=C(O)C(F)(F)C(F)(F)C(F)(F)C(F)(F)C(F)(F)C(F)(F)C(F)F` reads “inactive”.
